The values that follow come from PubChem BioAssay (NCATS).

Inconclusive results are not listed. Where a call stands in place of a potency, no number is given. Activity calls are given as the source filed them. The call rests on the fitted dose curve; in most records, active means well fitted inhibition curve with a large enough effect; inconclusive means small, poorly fitted or top-dose-only effect; inactive means no such curve, though single readings can be large or run the other way.
Potency means the concentration at half of the fitted maximal effect.

The nature of the assay: qHTS for Hypoxia signaling pathway (HIF-1) antagonists against the NCATS CANVASS Library (AID 1347374). Further: nearly all actives have a fitted effect of over 60% in size. Conditions: HRE-bla ME-180 cells, HIF-1 beta-lactamase reporter, CoCl2; series mostly up to 38.3 µM. The text has this:
Natural products and their derivatives continue to be wellsprings of nascent therapeutic potential. However, many laboratories have limited resources for biological evaluation, leaving their previously isolated or synthesized compounds largely or completely untested. To address this issue, the Canvass library of natural products was assembled (https://tripod.nih.gov/canvass), in collaboration with academic and industry researchers, for quantitative high-throughput screening (qHTS) across a diverse set of cell-based and biochemical assays. […] We collected pure natural products to circumvent deconvolution and structure elucidation due to time and resource limitations. The library was formatted into 1536-well plates and evaluated in 50 qHTS (in an 11-pnt concentration series) bioassays with broad scope of disease-relevant mechanisms. The resulting data set from 50 different assays was then systematically analyzed to identify overall trends and specific natural products with interesting biological activities. Reported herein are the results of each individual qHTS and their corresponding assay protocol. During hypoxic conditions, the cellular responses are regulated in large part through the activation of the heterodimeric transcription factor called hypoxia-inducible factor-1 (HIF-1). The assay used is a beta-lactamase reporter gene under control of the hypoxia responsive element (HRE) that has been stably integrated into ME-180 cells. This assay identifies inducers of the HIF-1-signaling pathway. The cytotoxicity of the compound library against HRE-bla ME-180 cell line was tested in parallel by measuring cell viability using CellTiter-Glo assay (Promega, Madison, WI) in the same assay wells. The compounds were also tested for auto fluorescence that may interfere with the biological target readout resulting in potential false positives and/or negatives. National Center for Advancing Translational Sciences (NCATS), Rockville, MD National Institute of Health (NIH), Bethesda, Maryland
HIF-1 antagonist assay protocol: 1. HRE-bla ME-180 cells were dispensed at 2,000 cells per well in 5 uL of assay medium containing 0.5% dialyzed FBS into black wall/clear-bottom 1536-well plates using a Multidrop Combi (Thermo Scientific, Waltham, MA) dispenser. 2. After the assay plates were incubated at 37C and 5% CO2 for 5 hrs, 23 nL of compounds dissolved in DMSO, positive controls or DMSO only was transferred to each well of the assay plate using a Pintool station (Kalypsys, San Diego, CA). 3. One microliter of 60 uM CoCl2 (which enhance the stability of HIF-1alpha) or 1 uL of assay medium was added to the wells using BioRAPTR dispenser. 4. The assay plates were then incubated at 37C and 5% CO2 for 17 hrs. 5. One microliter of CCF4 dye was added the assay plate and incubated at room temperature for 2 hours. 6. The fluorescence intensity was obtained using the EnVision (PerkinElmer, Shelton, CT) plate reader using a 405 nm excitation, and 460 and 530 nm emission filters. 7. To assess cell viability (and for data normalization), 4uL of CellTiter-Glo (Promega) was added to the assay plate using the BioRAPTR dispenser and incubated at room temperature for 30 min. 8. Luminescence signal was obtained using the ViewLux microplate reader (PerkinElmer) using a clear emission mirror, and a 15 sec exposure time, 1x binning settings.
On the technique in general: Quantitative high-throughput screening tests each substance at several concentrations.
`CNCCc1ccccc1`: the Potency entry was “inactive”.

Regarding `CO[C@H](c1ccccc1)[C@H]1NC(=O)C(C)NC(=O)C(C[C@@H](C)CO)N(C)C(=O)[C@@H](C(O)c2cn(C(C)(C)C3CO3)c3ccccc23)NC(=O)C(C(C)C=C(C)C)NC(=O)C(CC(C)C)N(C)C(=O)C(C(C)C)NC1=O` (stereo partly specified), the Potency result was “inactive”.

On to `CO[C@@H](/C=C/CC/C=C/C(=O)O)[C@@H](O)[C@H](C)[C@@H](O)/C(C)=C/[C@H](C)C(=O)CCCC1CC(=O)NC(=O)C1`, for which the Potency result is “inactive”.

Take `C[C@]12CC(O)C3[C@@H](CCC4C[C@@H](O)CC[C@@]43CO)[C@@]1(O)CCC2C1=CC(=O)OC1` (stereo partly specified): the Potency entry was “inactive”.

Take `CC(=O)N[C@H]1CCN2CCC[C@H]12`: the Potency entry is “inactive”.

For the molecule `COC(=O)C1=C2Nc3ccccc3[C@@]23CCN2CC(C(C)=O)C1C[C@H]23` (stereo partly specified), the Potency entry is “inactive”.

As for `CO[C@@H](/C=C/CC/C=C/C(=O)O)[C@@H](O)[C@H](C)/C=C(\C)[C@@H](O)[C@H](C)C(=O)CCCC1CC(=O)NC(=O)C1`, the Potency result was “inactive”.

Consider `C=C1[C@@H](C)[C@H]2[C@H](Cc3ccccc3)NC(=O)[C@]23OC(=O)/C=C/[C@H](O)CCC[C@@H](C)C/C=C/[C@H]3[C@@H]1O`, for which the Potency is 2.11 µM (active).

As to `CC[C@@H]1CN2CC[C@@]3(O)C(=Nc4cccc(OC)c43)[C@@H]2C[C@@H]1/C(=C\OC)C(=O)OC`, the Potency result is “inactive”.

Turning to `CN1C(=O)[C@]23CC4C(C)(C)[C@@]5(C[C@@]41CN2CC[C@@]3(C)O)C(=O)Nc1c5ccc2c1OC=CC(C)(C)O2` (stereo partly specified), the Potency result was “inactive”.

On to `COc1ccc2c(c1)[nH]c1c(C)nccc12`, for which the Potency is 17.2 µM (active).

Consider `C/C=C1/CN2CC[C@]34C(=Nc5ccccc53)[C@@H]2C[C@@H]1[C@H]4C(=O)OC`, for which the Potency result was “inactive”.

On to `CCC[C@H]1CC[C@H]2[C@H](C)CCC[C@H]2N1`, for which the Potency entry is “inactive”.

Consider `COc1ccc2c3c([nH]c2c1)C(C)=NCC3`, for which the Potency entry was “inactive”.

Consider `NCCc1ccccc1`, for which the Potency entry is “inactive”.

With `CCN1C[C@]2(C)CC[C@@H](O)[C@]34C1[C@H](C[C@H]23)C12CCC(CC14)[C@](O)(CO)[C@H]2O` (stereo partly specified), the Potency result was “inactive”.

With `CNCCc1c[nH]c2ccccc12`, the Potency result was “inactive”.

Take `CCCCC[C@@H]1OC(=O)[C@@H](C)N(C)C(=O)[C@H](CCCCC)OC(=O)C(C)N(C)C(=O)[C@H](CCCCC)OC(=O)[C@@H](C)N(C)C(=O)[C@H](CCCCC)OC(=O)C(C)N(C)C1=O` (stereo partly specified): the Potency is 11.8 µM (active).

As to `O=C(c1ccccc1O)c1[nH]c(Cl)c(Cl)c1-n1c(C(=O)c2ccccc2O)cc(Cl)c1Cl`, the Potency is 1.18 µM (active).

As for `CCC(=O)CCCCC[C@@H]1NC(=O)[C@H]2CCCCN2C(=O)[C@H]([C@@H](C)CC)NC(=O)[C@H](Cc2cn(OC)c3ccccc23)NC1=O`, the Potency result is “inactive”.

With `CC[N@@+]1([O-])C[C@]2(C)CC[C@@H](O)[C@@]34C5C[C@H]6CC[C@@]5(C(C[C@H]23)C41)[C@H](O)[C@@]6(O)CO` (stereo partly specified), the Potency entry was “inactive”.

On to `COc1ccc(C23Oc4cc(OC)cc(OC)c4[C@](O)([C@H](c4ccccc4)C2C(=O)NCCCCNC(=O)c2ccccc2)[C@@H]3O)cc1` (stereo partly specified), for which the Potency result was “inactive”.

As to `CC1=CC2CC[C@@H]3[C@@H](C)C[C@H](C)[C@@H](C1)N23` (stereo partly specified), the Potency entry is “inactive”.

For the molecule `CCN1C[C@]2(C)CC[C@H](O)[C@]34C1C(C[C@H]23)[C@@]12CC[C@H](CC14)[C@](O)(COC(=O)c1ccc(OC)c(OC)c1)[C@H]2O` (stereo partly specified), the Potency result was “inactive”.

Regarding `CNCCc1ccc(O)cc1`, the Potency result was “inactive”.

Consider `CCCC[C@@H]1CC[C@H]2CCCC(CCC)N12` (stereo partly specified), for which the Potency result is “inactive”.
